# According to PubChem BioAssay (NCATS):
# Values joined by “and” are separate entries in the source; they are usually repeats but may differ in a detail not shown here. Equal values may be shown once. Inconclusive results are not listed. A number with no mark means an inactive call. Active and inactive are the calls of the source. The call rests on the fitted dose curve; in most records, active means well fitted inhibition curve with a large enough effect; inconclusive means small, poorly fitted or top-dose-only effect; inactive means flat fitted curve, though single readings scatter.
# Legend:
# CRL-7250 = normal cell line; experiment: Cytotoxic Profiling of Annotated Libraries Using Quantitative High-Throughput Screening (AID 1296008); conditions: Five cell lines viability, CellTiter-Glo ATP luminescence, 48-72 h; max response: stronger effect = lower value; on max response: on the % scale 0 is the no-effect control and ±100 the full control effect
# Procedure, shortened: (§1)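 Cells exposed to compounds for 48 or 72 hr at 37 degrees Celsius. Viability read as ATP-coupled luminescence with CellTiter-Glo after 10 min at room temperature.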
# HaCat [1] = experiment: as above; conditions: Five cell lines viability, CellTiter-Glo ATP luminescence, 48-72 h; max response: stronger effect = lower value
# Procedure, shortened: as §1
# KB-3-1 = experiment: as above; conditions: Five cell lines viability, CellTiter-Glo ATP luminescence, 48-72 h; max response: stronger effect = lower value
# Procedure, shortened: as §1
# HACAT [2] = experiment: qHTS assay to identify novel small-molecules to repurpose for Merkel cell carcinoma treatment (AID 1296009); conditions: MCC and control cell lines, CellTiter-Glo viability, 72 h; at 44.8 µM (top of the series) unless noted
# Procedure, shortened: (§2)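 Cells were treated for 72 hr at 37 degree celsius with compounds in 8- or 11-point dose response. Viability was read by CellTiter-Glo luminescence, normalized to no-cell (cytotoxicity) and DMSO controls.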
# MCC-13 = experiment: as above; conditions: MCC and control cell lines, CellTiter-Glo viability, 72 h; series mostly up to 46 µM
# Procedure, shortened: as §2
# MCC-26 = experiment: as above; conditions: MCC and control cell lines, CellTiter-Glo viability, 72 h; series mostly up to 46 µM
# Procedure, shortened: as §2
# MKL-1 = experiment: as above; conditions: MCC and control cell lines, CellTiter-Glo viability, 72 h; series mostly up to 46 µM
# Procedure, shortened: as §2
# HEK293 = experiment: Cytotoxic Profiling of Annotated Libraries Using Quantitative High-Throughput Screening (AID 1296008); conditions: Five cell lines viability, CellTiter-Glo ATP luminescence, 48-72 h; max response: stronger effect = lower value; on max response: on the % scale 0 is the no-effect control and ±100 the full control effect
# Procedure, shortened: as §1
# NIH3T3 [3] = experiment: as above; conditions: Five cell lines viability, CellTiter-Glo ATP luminescence, 48-72 h; max response: stronger effect = lower value
# Procedure, shortened: as §1
# MKL-2 = experiment: qHTS assay to identify novel small-molecules to repurpose for Merkel cell carcinoma treatment (AID 1296009); conditions: MCC and control cell lines, CellTiter-Glo viability, 72 h; series mostly up to 46 µM
# Procedure, shortened: as §2
# UISO = experiment: as above; conditions: MCC and control cell lines, CellTiter-Glo viability, 72 h; series mostly up to 46 µM
# Procedure, shortened: as §2
# PC49 = experiment: qHTS profiling for inhibitors of Plasmodium falciparum proliferation (AID 504749); conditions: P. falciparum in erythrocytes, SYBR Green DNA, 72 h; series mostly up to 28.7 µM
# Procedure, shortened: (§3)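 P. falciparum-infected erythrocytes (0.3% parasitemia, 2.5% hematocrit) incubated with compound 72 h at 37 C, 5% CO2. Parasite DNA detected by SYBR Green after lysis, overnight at room temperature; normalised to 0.29 uM artemisinin and DMSO.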
# SC27B = experiment: as above; conditions: P. falciparum in erythrocytes, SYBR Green DNA, 72 h; series mostly up to 28.7 µM
# Procedure, shortened: as §3
# TAB113 = experiment: as above; conditions: P. falciparum in erythrocytes, SYBR Green DNA, 72 h; series mostly up to 28.7 µM
# Procedure, shortened: as §3
# W2 = experiment: as above; conditions: P. falciparum in erythrocytes, SYBR Green DNA, 72 h; series mostly up to 28.7 µM
# Procedure, shortened: as §3
# NIH3T3 [4] = experiment: qHTS assay to identify novel small-molecules to repurpose for Merkel cell carcinoma treatment (AID 1296009); conditions: MCC and control cell lines, CellTiter-Glo viability, 72 h; at 44.8 µM (top of the series) unless noted
# Procedure, shortened: as §2
# Further: nearly all actives have a fitted effect of over 60% in size.
# Potency means the concentration at half of the fitted maximal effect.
structure (smiles),measurement,setting,value
COCC1(CO)C(=O)C2CCN1CC2 (configuration not stated),max response,CRL-7250,-4.01%
same,outcome,HaCat [1],inactive
same,max response,KB-3-1,3.43%
same,outcome,HACAT [2],inactive
same,Potency,MCC-13,inactive
same,Potency,MCC-26,inactive
same,Potency,MKL-1,2090 nM (active)
COC1=CC(C)=C[C@@H](C)[C@@H](O)[C@@H](C)CC(C)=CC=C[C@H](OC)[C@H]([C@@H](C)[C@@H](O)[C@H](C)[C@@]2(O)C[C@@H](O)[C@H](C)[C@@H](C(C)C)O2)OC1=O,Potency,HEK293,11.8 nM (active)
same,Potency,KB-3-1,5.9 nM (active)
same,Potency,NIH3T3 [3],0.0148 µM (active)
same,Potency,MCC-13,166 nM (active)
same,Potency,MCC-26,4690 nM (active)
same,Potency,MKL-1,118 nM (active)
same,Potency,MKL-2,105 nM (active)
same,Potency,UISO,41.8 nM (active)
C[C@](O)(COc1ccc(C#N)cc1)C(=O)Nc1ccc(C#N)c(C(F)(F)F)c1,max response,CRL-7250,-6.61%
same,outcome,HaCat [1],inactive
same,max response,KB-3-1,-23.6%
same,outcome,HACAT [2],inactive
same,Potency,MCC-13,inactive
same,Potency,MCC-26,inactive
same,Potency,MKL-1,inactive
same,Potency,MKL-2,inactive
same,Potency,UISO,inactive
CC(C)Oc1cccc(NC(=O)c2ccccc2C(F)(F)F)c1,Potency,CRL-7250,54.5 µM (active)
same,max response,KB-3-1,-12.9%
same,Potency,MCC-13,inactive
same,Potency,MCC-26,inactive
same,Potency,MKL-1,inactive
CC(=Cc1csc(C)n1)[C@@H]1C[C@H]2O[C@]2(C)CCC[C@H](C)[C@@H](O)[C@@H](C)C(=O)C(C)(C)[C@@H](O)CC(=O)O1,max response,CRL-7250,-93.2%
same,max response,HaCat [1],-55%
same,Potency,KB-3-1,0.1 nM (active)
same,max response,NIH3T3 [3],-85.8%
same,Potency,MCC-13,inactive
same,Potency,MKL-1,inactive
same,Potency,MKL-2,inactive
O=C(O)c1cc(Oc2ccc(C(F)(F)F)cc2Cl)ccc1[N+](=O)[O-],max response,CRL-7250,-0.373%
same,max response,KB-3-1,-8.96%
same,Potency,MCC-13,inactive
same,Potency,MCC-26,inactive
same,Potency,MKL-1,inactive
same,Potency,MKL-2,inactive
same,Potency,UISO,inactive
CCCCCCCCCCCCCCCC[N+](C)(C)C,Potency,PC49,inactive
same,Potency,SC27B,12600 nM (active)
same,Potency,TAB113,8910 nM (active)
same,Potency,W2,6750 nM (active)
same,Potency,CRL-7250,6.68 µM (active)
same,Potency,HaCat [1],2110 nM (active)
same,Potency,NIH3T3 [3],21.1 µM (active)
same,Potency,MKL-1,944 nM (active)
same,Potency,MKL-2,750 nM (active)
CC[C@H]1C=CC=CC[C@@H](C)[C@H](O)[C@@](C)(O)C(=O)[C@@H](C)[C@H](O)[C@@H](C)C(=O)[C@@H](C)[C@H](O)[C@@H](C)C=CC(=O)O[C@@H]2[C@@H](C)[C@H](CC1)O[C@]1(CC[C@H](C)[C@H](C[C@@H](C)O)O1)[C@H]2C,Potency,CRL-7250,18.7 µM (active)
same,Potency,KB-3-1,372 nM (active)
same,Potency,NIH3T3 [3],16.6 µM (active)
same,Potency,MKL-1,296 nM (active)
same,Potency,MKL-2,93.5 nM (active)
same,Potency,UISO,1660 nM (active)
CC[C@@]1(O)C(=O)OCc2c1cc1n(c2=O)Cc2cc3ccccc3nc2-1,Potency,CRL-7250,0.418 µM (active)
same,Potency,HaCat [1],46.9 nM (active)
same,Potency,KB-3-1,469 nM (active)
same,Potency,NIH3T3 [3],0.148 µM (active)
same,Potency,MCC-13,26.4 nM (active)
same,Potency,MKL-1,33.2 nM (active)
same,Potency,MKL-2,74.3 nM (active)
same,Potency,UISO,29.6 nM (active)
N=c1c2c(-c3ccccc3)c(-c3ccccc3)n(Cc3ccccc3)c2ncn1C1CCC(O)CC1 (configuration not stated),Potency,HEK293,418 nM (active)
same,max response,HaCat [1],-23%
same,max response,NIH3T3 [3],-14.3%
same,Potency,MCC-26,inactive
same,Potency,MKL-1,18700 nM (active)
same,Potency,MKL-2,14800 nM (active)
same,Potency,UISO,3720 nM (active)
S=C(SSC(=S)N1CCCCC1)N1CCCCC1,max response,CRL-7250,-1.9%
same,max response,KB-3-1,-9.18%
same,Potency,MCC-13,168 nM (active)
same,Potency,MKL-1,133 nM (active)
same,Potency,MKL-2,94.4 nM (active)
same,Potency,UISO,94.4 nM (active)
CC1(N2CCC(n3c([C@@H]4CCCNC4)nc4ccccc43)CC2)CCCCCCC1,Potency,CRL-7250,14.8 µM (active)
same,max response,HaCat [1],-28.8%
same,Potency,MCC-13,inactive
same,Potency,MCC-26,inactive
same,Potency,MKL-1,23500 nM (active)
same,Potency,MKL-2,13200 nM (active)
C[C@H]1CCCC=CC2C[C@H](O)C[C@@H]2[C@H](O)C=CC(=O)O1 (some centres not stated),max response,CRL-7250,-95.9%
same,max response,HaCat [1],-111%
same,Potency,KB-3-1,1 nM (active)
same,Potency,NIH3T3 [3],1.05 µM (active)
same,Potency,MCC-13,inactive
same,Potency,MKL-1,inactive
same,Potency,MKL-2,inactive
same,Potency,UISO,inactive
Fc1cc(Br)ccc1CBr,max response,CRL-7250,-5.31%
same,outcome,HaCat [1],inactive
same,outcome,NIH3T3 [3],inactive
same,outcome,HACAT [2],inactive
same,Potency,MCC-13,inactive
same,Potency,MCC-26,inactive
same,Potency,MKL-1,inactive
same,Potency,MKL-2,inactive
same,outcome,NIH3T3 [4],inactive
same,Potency,UISO,inactive
Cc1c(C(=O)Nc2cccc(C(F)(F)F)c2)cc(-c2ccccc2)n1CCCN1CCOCC1,max response,CRL-7250,-26% and -3.59%
same,max response,KB-3-1,-13.2%
same,max response,NIH3T3 [3],-26.5% and -21.7%
same,Potency,MCC-13,inactive
same,Potency,MCC-26,inactive
same,Potency,MKL-1,inactive
O=c1[nH]c2ccc(Cl)cc2c(N[C@@H]2CN3CCC2CC3)c1-c1nc2ccccc2[nH]1,Potency,CRL-7250,2.35 µM (active) and 6.51 µM (active)
same,Potency,HaCat [1],16600 nM (active)
same,Potency,KB-3-1,3720 nM (active)
same,Potency,NIH3T3 [3],83.3 nM (active) and 206 nM (active)
same,Potency,MCC-13,4180 nM (active)
same,Potency,MKL-1,743 nM (active)
same,Potency,MKL-2,2640 nM (active)
same,Potency,UISO,5900 nM (active)
